# This is a sample that favours compounds with a hit; in the whole collection about 11% have one here.
# BAZ2B block: blocks human BAZ2B; AlphaScreen BAZ2B-H3K14Ac peptide displacement; Potency, µM (highest dose often 114 µM), for the others: top-dose activity change, negative = inhibition, most hits filed as inhibitors; hit rate 4.4% among 360,000; also: potency is read from the fitted curve at half-maximal effect; % is scaled to controls: 0 for no effect and ±100 for the full control effect; nearly all actives have a fitted effect of over 60% in size
#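 BAZ2B (50 nM) with biotin-H3(5-23)K14Ac peptide (50 nM) in PBS pH 7.4, 0.01% Tween-20, preformed 30 min, then compound 30 min at room temperature; top concentration 110uM. AlphaScreen streptavidin donor/nickel chelate acceptor beads (10 ug/mL final), 20 min dark, signal read.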
# PI5P4Ka inh: inhibitors of human PI5P4K alpha | AID 652105 | P48426 | max response, % | hit rate 1.2% among 330,000 | PI5P4Kalpha enzyme, ADP-Glo luminescence, 60 min; active compounds read low; active = max response of -50% or lower; inconclusive = between -30% and -50%; inactive = -30% or higher; also: value at the top dose of about 77 µM; % is scaled to controls: 0 for no effect and ±100 for the full control effect
#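 ADP-Glo luminescence end-point read after a 60 min room-temperature kinase reaction of PI5P4Kalpha plus substrate, initiated with ATP at 5 microM final. Buffer: 0.038 M HEPES pH 7.4, EGTA, 0.1% CHAPS, 5% DMSO.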
# L3MBTL1 inh: blocks human L3MBTL1; AlphaScreen L3MBTL1–H3K9me1 peptide binding; Q9Y468; hit rate 0.66% among 230,000; AID 485360; Potency, µM (highest dose often 57.1 µM), for inactives: at the highest dose activity, negative = inhibition, usual class: inhibitors; also: potency is read from the fitted curve at half-maximal effect; % is scaled to controls: 0 for no effect and ±100 for the full control effect; nearly all actives have a fitted effect of over 60% in size
#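 AlphaScreen assay: L3MBTL1 (50 nM final) was preincubated 30 min at room temperature with biotinylated H3(1-15)K9me1 peptide (75 nM final), then 30 min with library compounds; streptavidin donor and nickel chelate acceptor beads (10 ug/mL final) added, 30 min dark.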
# JMJD2A Tudor inh: JMJD2A Tudor domain (human) inhibition. O75164. Potency, µM (series often up to 114 µM), for inactives: at the top dose activity change, negative = inhibition, usual class: inhibitors. AlphaScreen JMJD2A-Tudor / H3K4me3 peptide binding. hit rate 4.4% among 390,000; also: potency is read from the fitted curve at half-maximal effect; % is scaled to controls: 0 for no effect and ±100 for the full control effect; nearly all actives have a fitted effect of over 50% in size
# HP1b chromo inh: blocks HP1-beta chromodomain binding to methylated histone tails | hit rate 0.56% among 390,000 | Potency, µM (highest dose often 114 µM), without a hit: top-dose activity change, negative = inhibition, most hits filed as inhibitors | AlphaScreen HP1-beta / biotin-H3K9me3 peptide binding | P83916; also: potency is read from the fitted curve at half-maximal effect; nearly all actives have a fitted effect of over 70% in size
#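 AlphaScreen: HP1-beta (50 nM) preformed 30 min with biotin-H3(1-18)K9me3 peptide (50 nM) in PBS pH 7.4, 0.01% Tween-20. Compound added for 30 min at RT, then streptavidin donor/nickel chelate acceptor beads (10 ug/mL) for 30 min.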
# G9a block: blocks human histone lysine methyltransferase G9a; G9a H3K9 monomethylation, AlphaScreen, 2 h; Potency, µM (doses to about 102 µM), inactives show at the top dose activity, negative = inhibition, hits mostly inhibitors; hit rate 8.8% among 350,000; also: potency is read from the fitted curve at half-maximal effect; % is scaled to controls: 0 for no effect and ±100 for the full control effect; nearly all actives have a fitted effect of over 75% in size
#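 AlphaScreen read-out: biotin-H3K9 peptide (500 nM) methylation by 20 nM enzyme with 20 uM SAM, 2 h at room temperature after 15 min compound preincubation; anti-monomethyl H3K9 antibody plus donor/acceptor beads, 10 min dark.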
# * marks the source's active call; other numbers are inactive results; ? = inconclusive; nt = no result shown; [ ] = another dose, or the depositor's remark. Unless noted, calls follow the shape of the dose curve; as a rule, active = well fitted inhibition curve with a large enough effect; inconclusive = small, poorly fitted or top-dose-only effect; inactive = no such curve, though single readings can be large or run the other way.
SMILES,BAZ2B block,PI5P4Ka inh,L3MBTL1 inh,JMJD2A Tudor inh,HP1b chromo inh,G9a block
CN(CCC#N)CC(=O)Nc1ccc(S(N)(=O)=O)cc1,-8%,13,3%,-3%[11.4 µM],36%,-20%
CCCCCCCCCCCCCCC/C=C/[C@@H](O)[C@H](NC(=O)CCCCCCCCCCCCC)OC (tested in a mixture with another compound),nt,nt,nt,nt,nt,20µM*
C=CCn1c(C2CCCCC2)n[nH]c1=S,-21%,-9,1%,5.6µM*,20%,20µM*
CC(C)Oc1ccc(CNC(=O)c2ccc3c(c2)nc2n3CCOC2)cc1,4%,nt,nt,6%,27%[57 µM],-2%[59 µM]
Cc1cccc(C)c1Nc1c(-c2ccccc2Cl)nc2cnccn12,16%,nt,nt,11%,79%,3%[59 µM]
O=C(CCCSc1nc2ccccc2s1)Nc1nccs1,2%,-1,0%,16%,37%,-35%[59 µM]
CC1(C(=O)c2ccccc2)C2c3c(ccc4ccccc34)OC(=O)C21C(=O)N1CCOCC1 (configuration not stated),?,-2,-16%,-27%,-11%,79µM*
O=C(CN(Cc1ccco1)C(=O)CNS(=O)(=O)c1ccccc1)NCc1ccccc1,7%,3,2%,-1%,41%,-1%[12.7 µM]
CCC1CCC2(CC1)NC(=O)N(CC(=O)Nc1cccc(S(=O)(=O)N(C)c3ccccc3)c1)C2=O (configuration not stated),-6%,3,-5%,-27%,46%,5.6µM*
CC1CCC/C(=N\NC(=O)Nc2ccccc2)C1 (configuration not stated),11%,-4,6%,-1%,29%,40µM*
CCN(CC)C(=O)CSc1nc2c(sc(=S)n2-c2ccccc2)c(=O)n1-c1ccccc1OC,-9%,-1,nt,-25%,10%,12%
Cc1ccc(S(=O)(=O)N(C)CC(=O)N2CCOCC2)cc1,-6%,-4,nt,79µM*,?,4%[59 µM]
CCN1CCN(C(=O)c2ccc3c(c2)c(C)c(C)n3Cc2ccccc2)CC1,?,2,nt,?,?,35µM*
Cc1c(C(=O)Nc2ccc(Cl)cc2)c2ccccn2c1CCc1ccncc1,-33%,2,-8%,-21%,19%,14µM*
Cc1[nH]c2ccc(C(=O)N3CCCC3)cc2c1C,-20%[57.1 µM],0,nt,-10%,29%,-36%
COc1ccc(-c2c3c(=O)n(C)c(=O)n(C)c3cn2Cc2cccnc2)cc1,-8%,-5,-7%,-9%,47%,10µM*
CCC1CCc2c(sc(NC(=O)c3cnccn3)c2C(N)=O)C1 (configuration not stated),-36%,-25,0%,?,?,3.5µM*
c1ccc(OCc2nn3c(Cn4nnc5ccccc54)nnc3s2)cc1,-8%,?,-8%[11.4 µM],?,?,2.8µM*
CC1(C)CC(=O)C(N=Nc2cccnc2)=C(O)C1,-6%,1,nt,35µM*,4%,?
COc1ccc(C(=O)c2c(N)sc3c2CCN(C)C3)cc1,-22%,-3,nt,-13%,20%,5%[0.501 µM]
CCC(CC)c1nn2c(=O)cc(COc3ccc(NC(=O)c4ccc(C)cc4)cc3)nc2s1,-2%,nt,nt,1%,56%,7%[59 µM]
Oc1c(C(c2ccco2)N2CCN(C(c3ccccc3)c3ccccc3)CC2)sc2ncnn12 (configuration not stated),?,?,nt,?,-4%,18µM*
COC(=O)c1csc(C(=O)c2c[nH]c3ccccc23)n1,nt,nt,nt,nt,nt,30%[59 µM]
Cc1cc(C)n2nc(SCc3nnc(-c4ccc(F)cc4)o3)nc2n1,-18%,nt,-2%,nt,nt,32µM*
O=S(=O)(c1ccc(Br)cc1)c1nnn2c1nc(NCc1ccc3c(c1)OCO3)c1sccc12,-21%,nt,nt,-22%,0%,-23%[59 µM]
SMILES,BAZ2B block,PI5P4Ka inh,L3MBTL1 inh,JMJD2A Tudor inh,HP1b chromo inh,G9a block
CCCn1c2ccccc2c2cnn(CC(=O)NCC3CCN(Cc4ccc(F)cc4)CC3)c(=O)c21,-7%,nt,nt,-30%,-21%,-7%[59 µM]
CN1CCN(C(=S)NCCc2ccccc2)CC1,45µM*,nt,-6%,4.5µM*,56µM*,6.3µM*
COc1ccc(C2/C=C\CN(S(=O)(=O)CC34CCC(CC3=O)C4(C)C)CC(=O)N2Cc2ccc(F)cc2)cc1 (configuration not stated),nt,nt,nt,-17%,43%,nt
Cc1cc(C)c(NC(=O)CSc2nnc(-c3ccco3)n2N)c(C)c1,0%,-1,nt,5%,8%,3%[12.7 µM]
COc1ccc(N2C(=O)c3ccccc3NC2(C)C)cc1,-15%,-8,nt,-9%,22%,-10%[59 µM]
CN1C(=O)C2(c3ccccc31)N(C)CC(c1ccccc1)C21SC(=S)N(Cc2ccco2)C1=O (configuration not stated),5%,nt,-2%,?,-14%,nt
O=[N+]([O-])c1cc(C(F)(F)F)cc([N+](=O)[O-])c1NCCCN1CCOCC1,-36%,2,-14%,-31%,-6%,-46%
O=C(COc1ccccc1)Nc1nnc(S(=O)(=O)N2CCCC2)s1,?,-29,nt,?,46%,8.9µM*
CC(=O)Nc1ccc2nc(SCC(=O)Nc3ccc(N4CCOCC4)c(Cl)c3)sc2c1,11µM*,-14,-8%,-21%,22%,43%[0.501 µM]
Cc1ccc(C)c(S(=O)(=O)Nc2cc(SCC(=O)O)c(O)c3ccccc23)c1,20µM*,?,?,40µM*,?,1.1µM*
COC(=O)c1ccc(-n2c(C)cc(C(=O)CSc3cccc[n+]3[O-])c2C)cc1,-26%,0,3%,-24%,17%,50µM*
Cc1c(C(=O)N2CCCC2)oc2c1-c1nn(CC(=O)NCc3ccccc3Br)cc1CC2,-23%,nt,nt,-24%,16%,?
CC(CNC(=O)c1ccc(Cn2c(=O)c3cccn3c3cccnc32)cc1)c1ccccc1 (configuration not stated),-2%,nt,nt,-4%,28%,2%[59 µM]
Cc1ccc(C)c(OCCOCCN2CCOCC2)c1,-25%,nt,nt,-6%,21%,-26%[12.7 µM]
O=C(Nc1ccc(Cl)cc1)c1ccc2oc(=O)n(Cc3ccccc3)c2c1,-16%,nt,nt,9%,34%,37%[59 µM]
Cc1c(C)n(CC(O)CNCCO)c2ccccc12 (configuration not stated),45µM*,5,4%,13µM*,?,8.9µM*
CCOC(=O)c1ccc(-c2ccc3ncnc(NCc4cccs4)c3c2)o1,nt,nt,nt,-16%,nt,nt
COc1cccc(-n2cc3c(=O)n(C)c(=O)n(C)c3c2)c1,?,-2,4%,-6%,27%,35µM*
